Sampled rows, rich in hits. Any-hit rate of the full collection: about 1.3%.
Vaccinia Venus: vaccinia inhibition (Venus reporter) | Vaccinia virus Venus reporter expression, fluorescence | Potency, µM (doses to about 36.5 µM), actives largely listed as inhibitors | hit rate 0.46% among 330,000; calls by dose curve; tested in A549 cells; note: nearly all actives have a fitted effect of over 30% in size
AmpC inh no detg: blocks E. coli AmpC beta-lactamase in detergent-free assay. P00811. AmpC nitrocefin hydrolysis, absorbance 480 nm, 0.0001% Triton. Potency, µM (series often up to 57.1 µM), hits mostly inhibitors. hit rate 0.52% among 330,000. AID 485341; note: nearly all actives have a fitted effect of over 20% in size
Target sequence (P00811 whole entry, looked up): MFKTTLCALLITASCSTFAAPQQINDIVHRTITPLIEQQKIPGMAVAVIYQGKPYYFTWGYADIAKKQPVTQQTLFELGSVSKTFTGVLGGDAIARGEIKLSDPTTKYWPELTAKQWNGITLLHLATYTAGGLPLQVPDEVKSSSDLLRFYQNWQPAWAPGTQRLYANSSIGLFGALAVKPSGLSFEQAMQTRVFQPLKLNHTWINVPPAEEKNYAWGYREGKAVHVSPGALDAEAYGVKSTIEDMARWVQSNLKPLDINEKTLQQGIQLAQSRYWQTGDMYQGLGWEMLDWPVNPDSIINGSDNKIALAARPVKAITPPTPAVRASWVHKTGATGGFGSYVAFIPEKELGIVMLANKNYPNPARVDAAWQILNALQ
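20 mM phosphate pH 7.0 + 0.01% (detergent screen) or 0.0001% Triton X-100; 5.3 nM AmpC reagent; cpd preinc 15 min RT; nitrocefin (800 uM stock) to start; A480 q20 s × 4 min; Activity was normalised to no-enzyme and no-compound control wells.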
AmpC detergent: blocks E. coli AmpC beta-lactamase in detergent assay; Potency, µM (top dose mostly 114 µM), hits mostly inhibitors; AmpC hydrolysis of nitrocefin, absorbance 480 nm, 0.01% Triton; hit rate 0.041% among 370,000; P00811; note: nearly all actives have a fitted effect of over 25% in size
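20 mM phosphate pH 7.0 + 0.01% (detergent screen) or 0.0001% Triton X-100; 5.3 nM AmpC reagent; cpd preinc 15 min RT; nitrocefin (800 uM stock) to start; A480 q20 s × 4 min; Activity was normalised to no-enzyme and no-compound control wells.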
SARS PLpro yeast: inhibitors of SARS-CoV papain-like protease in yeast; hit rate 0.19% among 330,000; AID 485353; Potency, µM (highest dose often 32.9 µM), usual class: activators; S. cerevisiae expressing SARS-CoV PLpro, growth rescue; calls by dose curve; note: nearly all actives have a fitted effect of over 55% in size
VACV mCherry inh: vaccinia inhibition (mCherry reporter). hit rate 0.63% among 310,000. AID 720579. Potency, µM (series often up to 36.5 µM), actives largely listed as inhibitors. Vaccinia virus mCherry reporter infection, fluorescence; calls by dose curve; tested in A549 cells; note: nearly all actives have a fitted effect of over 35% in size
Each line names hits and unclear results; the compound was inactive in the other large screens. Unless noted, calls come from the whole dose curve; as a rule, active = well fitted curve in the direction sought with a large enough effect; inconclusive = small, poorly fitted or top-dose-only effect, or another doubt; inactive = no such curve, though single readings can be large; an effect the other way counts as inactive or inconclusive.

COCc1c(C(=O)N2CCN(C3CCCC3)CC2)cnn1-c1nccc(-c2cccs2)n1	none (no result: AmpC inh no detg, AmpC detergent, SARS PLpro yeast)
O=C(OCC(=O)c1c[nH]c2ccccc12)c1cc(Br)ccc1O	AmpC inh no detg 2.2µM
O=C(N/N=C(\Cc1ncc[nH]1)c1ccccc1)c1ccccc1	none (no result: Vaccinia Venus, VACV mCherry inh)
Cc1ccc(CNc2ncnc3sc(C(=O)N4CCC(N5CCCC(O)C5)CC4)c(C)c23)o1 (configuration not stated)	none (no result: AmpC inh no detg, AmpC detergent, SARS PLpro yeast)
CC(=O)c1ccccc1C(=O)NCC1Cc2cccc(-c3cccnc3)c2O1 (configuration not stated)	none (no result: AmpC inh no detg, AmpC detergent, SARS PLpro yeast)
COc1cccc(CN2CCC3(CC2)c2ccccc2[C@@H](NC(=O)c2ccccc2)[C@@H]3O)c1O	none (no result: AmpC inh no detg, AmpC detergent, SARS PLpro yeast)
C=CCn1c2ccccc2c2nnc(SCC(=O)Nc3cc(C)on3)nc21	none (no result: VACV mCherry inh)
COc1cc(CN2CCC3(CC2)CC3C(=O)Nc2ccc3sc(C)nc3c2)ccc1F (configuration not stated)	none (no result: AmpC inh no detg, AmpC detergent, SARS PLpro yeast)
CC(C)(C)NC(=O)CN(Cc1cccs1)C(=O)C1COc2ccccc2O1 (configuration not stated)	none (no result: Vaccinia Venus, VACV mCherry inh)
Cc1cc(C(=O)Nc2ccccc2-c2nc(CNC(=O)C3(C)CCCCC3)c(C)o2)c(C)o1	none (no result: AmpC inh no detg, AmpC detergent, SARS PLpro yeast)
Cc1cc(/C=C2\Sc3ccccc3N2C)cc(C)[n+]1CC1CCCO1 (configuration not stated)	Vaccinia Venus inconclusive, VACV mCherry inh 8.9µM
Cn1c(=O)c2cc(S(=O)(=O)Nc3cc(C(=O)O)cc(C(=O)O)c3)ccc2n(C)c1=O	none (no result: Vaccinia Venus, VACV mCherry inh)
O=C(Nc1cccc(-c2ccc(N3CCOCC3)nn2)c1)c1ccc(Cl)cc1	AmpC inh no detg 32µM, AmpC detergent inconclusive
CCOC(=O)N1CCN(S(=O)(=O)c2ccc(C(=O)NNc3nc4c(C)cc(C)cc4s3)cc2)CC1	Vaccinia Venus inconclusive, AmpC detergent inconclusive, SARS PLpro yeast inconclusive, VACV mCherry inh 10µM
CC[C@]12c3[nH]c4ccc(OC)cc4c3CCN1C(=O)C(CC(=O)NCC13CC4CC(CC(C4)C1)C3)C[C@@H]2C(=O)N1CCN(C(=O)c2ccco2)CC1 (some centres not stated)	none (no result: AmpC detergent)
O=C(c1ccccc1C(=O)N1CCN(c2ccccc2F)CC1)N1CCN(c2ccccc2F)CC1	AmpC detergent inconclusive (no result: VACV mCherry inh)
Cc1[nH]n(-c2ccccc2)c(=O)c1/C=N/NC(=O)c1cccc([N+](=O)[O-])c1	none (no result: VACV mCherry inh)
COc1cccc(N2CCN(c3ncnc4onc(-c5ccc(Cl)cc5)c34)CC2)c1	none (no result: AmpC inh no detg, SARS PLpro yeast)
Cc1ncc2c(c1CNC(=O)c1cncs1)CCN(C(=O)c1ccc(-c3ccccc3)cc1)C2	none (no result: AmpC inh no detg, AmpC detergent, SARS PLpro yeast)
Cc1[nH]n(-c2ncc(-c3ccc(Cl)cc3)s2)c(=O)c1C(c1ccc(Cl)cc1)C(C#N)C#N (configuration not stated)	AmpC inh no detg 40µM
Cc1ccc(-c2nc3c(=O)n(C)c(=O)nc-3n(C)n2)cc1	Vaccinia Venus 0.89µM, VACV mCherry inh 2.8µM (no result: AmpC inh no detg, AmpC detergent, SARS PLpro yeast)
CC1(C)CC2CC(C)(CN2Cc2c(O)ccc3ccccc23)C1 (configuration not stated)	AmpC inh no detg 11µM
O=C(Cn1c(=O)sc2ccccc21)NCc1ccccn1	AmpC inh no detg 45µM, AmpC detergent inconclusive
CNc1ncnc(Sc2nc(N)nc3nc[nH]c23)c1[N+](=O)[O-]	Vaccinia Venus inconclusive, VACV mCherry inh 5µM (no result: AmpC inh no detg, AmpC detergent, SARS PLpro yeast)
Cc1oc(-c2ccccc2NC(=O)C2CCC2)nc1CNC(=O)c1ccc(C#CC(C)(C)O)cc1	none (no result: AmpC inh no detg, AmpC detergent, SARS PLpro yeast)
O=C(NC(c1ccccc1)c1c(O)ccc2ccccc12)c1ccccc1Cl (configuration not stated)	none (no result: Vaccinia Venus, VACV mCherry inh)
O=C(Nc1ccc(C(=O)OCc2cc(=O)n3c4c(sc3n2)CCCC4)cc1)c1ccccc1	none (no result: AmpC inh no detg, SARS PLpro yeast)
CC(NC(=O)c1cccnc1)c1nnc2n1CCN(Cc1ccc(-c3ccccc3)cc1)CC2 (configuration not stated)	none (no result: AmpC inh no detg, AmpC detergent, SARS PLpro yeast)
CS(=O)(=O)N1CCN(c2ccccc2NC(=O)C(c2ccccc2)c2ccccc2)CC1	none (no result: Vaccinia Venus, VACV mCherry inh)
COc1ccc(CN2CCCC(C(=O)N3CCCC3)C2)cc1 (configuration not stated)	none (no result: Vaccinia Venus, VACV mCherry inh)
O=C1Nc2ccc(F)cc2C12Nc1ccccc1-c1nnc(SCc3ccccc3)nc1O2 (configuration not stated)	AmpC inh no detg 18µM
CCOC(=O)CCCCCC(=O)Nc1ccc2c(c1)C(=O)N([C@H](C)CO)C[C@@H](C)[C@@H](CN(C)C(=O)CCC(F)(F)F)OCCCC[C@H](C)O2	none (no result: AmpC inh no detg, AmpC detergent, SARS PLpro yeast)
Cc1cc(C)c(O)c(-c2n[nH]c3c2C(c2cccc(O)c2)N(Cc2ccco2)C3=O)c1 (configuration not stated)	Vaccinia Venus inconclusive, VACV mCherry inh 10µM
Cc1ccc(NC(=O)CCNS(=O)(=O)c2ccccc2)cc1S(=O)(=O)N1CCOCC1	none
CC[C@]12c3[nH]c4ccc(Cl)cc4c3CCN1C(=O)[C@@H](CC(=O)NCC13CC4CC(CC(C4)C1)C3)C[C@@H]2C(=O)N1CCN(C(=O)c2ccco2)CC1	Vaccinia Venus 14µM, VACV mCherry inh 11µM (no result: AmpC detergent)
O=C(COc1ccc(Br)cc1)Nc1ccccc1C(=O)NC1CC1	AmpC inh no detg 3.2µM, AmpC detergent inconclusive
O=C(c1cc(-c2ccc(Br)cc2)nc2ccccc12)N1CCN(c2ccccc2O)CC1	Vaccinia Venus inconclusive, VACV mCherry inh 14µM
Clc1ccc(/C=C/c2ccc3ccccc3n2)cc1Cl	none (no result: AmpC inh no detg, AmpC detergent, SARS PLpro yeast)
CC(C)=CCC/C(C)=C/CNC(=O)C[C@H]1C[C@H](C(=O)N2CCOCC2)[C@@]2(C)c3[nH]c4cc(-c5ccco5)ccc4c3CCN2C1=O	Vaccinia Venus 11µM, VACV mCherry inh inconclusive (no result: AmpC detergent)
COc1cc(NC(=O)NCCc2c(C)nn(C)c2C)cc(OC)c1OC	none (no result: AmpC inh no detg, SARS PLpro yeast)
N=c1n(CCO)c2ccccc2n1CCOc1ccc(Cl)cc1Cl	Vaccinia Venus 11µM, AmpC detergent inconclusive, VACV mCherry inh inconclusive
Cn1nc(-c2ccccn2)nc2c(=O)n(C)c(=O)nc1-2	none (no result: Vaccinia Venus, VACV mCherry inh)
COC(=O)c1ccccc1CSc1nsc(/C=C/N(C)C)c1C#N	AmpC inh no detg 28µM (no result: Vaccinia Venus, VACV mCherry inh)
CCCn1c2ccccc2c2nnc(SCC(=O)Nc3cccc(C(C)=O)c3)nc21	Vaccinia Venus inconclusive, VACV mCherry inh inconclusive (no result: AmpC inh no detg, SARS PLpro yeast)
COc1cc(C(=O)/C=C/c2cccnc2)ccc1O	Vaccinia Venus 8.9µM, VACV mCherry inh 3.5µM
